aDG glyco act = activators of alpha-DG glycosylation, primary screen, uHTS, Pro5-aDG cells, AlphaScreen. alpha-DG glycosylation AlphaScreen (IIH6); 0% Pro5, 100% B10-LARGE cell signal. activation, % at 10 µM. 0.22% of 360,000 active. AID 624168, 2012;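 active = activation of at least 8% versus controls, or a plate z-score of at least 8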;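 note: Pro5 are CHO cells carrying HIG-tagged alpha-DG that lacks glycosylation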
A3G deaminase = APOBEC3G DNA deaminase inhibitors, primary screen, biochemical, fluorescence, single-stranded DNA substrate, uHTS; inhibition, % at 20 µM; DNA dC->dU-editing enzyme APOBEC-3G (Homo sapiens), Q9HC16; 0.28% of 330,000 active; recombinant A3G, ssDNA deamination FAM/TAMRA fluorescence;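 active = inhibition of at least 40% at 20 µM, with no more than 30% in the related APOBEC3A deaminase screen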;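 note: plate controls were DMSO wells with A3G for no effect and wells lacking A3G enzyme for full effect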
rCAG binder = binders of r(CAG) RNA repeats, primary screen, biochemical, fluorescence; r(CAG) RNA repeat, TO-PRO-1 dye displacement fluorescence; inhibition, % at 3 µM; 1.3% of 370,000 active;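 active = inhibition above the plate cutoff, the mean of all test compounds on that plate plus 3 SD, cut at about 35% in these data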;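 note: 0% = DMSO alone and 100% = 100 µM mitoxantrone as full dye displacement; higher means more dye released from RNA so lower well fluorescence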
A3A deaminase = APOBEC3A ssDNA deaminase inhibitors, primary screen, selectivity assay for APOBEC3G inhibitor project, biochemical, FAM/TAMRA oligo cleavage fluorescence | DNA dC->dU-editing enzyme APOBEC-3A (Homo sapiens), P31941 | recombinant A3A, FAM/TAMRA ssDNA deamination fluorescence | inhibition, % at 20 µM | 0.41% of 330,000 active | AID 493011, 2011;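 active = at least 40% inhibition at 20 µM here, with at most 30% in a related deaminase screen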;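 note: plate controls were A3A with DMSO for no effect and wells lacking A3A enzyme for full effect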
Target sequence (P31941 whole entry, looked up): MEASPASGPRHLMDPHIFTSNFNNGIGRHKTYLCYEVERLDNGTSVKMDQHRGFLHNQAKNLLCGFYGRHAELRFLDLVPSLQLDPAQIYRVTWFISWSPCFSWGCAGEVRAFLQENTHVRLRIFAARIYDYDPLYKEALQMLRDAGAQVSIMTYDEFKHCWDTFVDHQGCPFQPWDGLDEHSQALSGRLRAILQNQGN
ALR H2O2 inh = inhibitors of human ALR sulfhydryl oxidase, primary screen, biochemical, H2O2 detection, HRP-luminol luminescence, single point. purified ALR, DTT oxidation. inhibition, % (concentration not given with the values). 3.8% of 290,000 active;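 active = mean replicate inhibition above about 79%, with every replicate also reaching it, limit read from the data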
Target sequence (P55789 whole entry, looked up): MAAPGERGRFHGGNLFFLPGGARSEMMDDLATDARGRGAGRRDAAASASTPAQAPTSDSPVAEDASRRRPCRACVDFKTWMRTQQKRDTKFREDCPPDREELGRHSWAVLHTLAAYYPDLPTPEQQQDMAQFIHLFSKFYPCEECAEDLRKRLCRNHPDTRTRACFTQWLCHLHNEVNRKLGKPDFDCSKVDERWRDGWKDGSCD
PHOSPHO1 block = PubChem AID 1565. Phosphoethanolamine/phosphocholine phosphatase (Homo sapiens), Q8TCT1. recombinant PHOSPHO1, absorbance phosphatase assay. inhibition, % at 13.3 µM. 1.1% of 290,000 active; in the data active = inhibition above about 60%
Target sequence (Q8TCT1 whole entry, looked up): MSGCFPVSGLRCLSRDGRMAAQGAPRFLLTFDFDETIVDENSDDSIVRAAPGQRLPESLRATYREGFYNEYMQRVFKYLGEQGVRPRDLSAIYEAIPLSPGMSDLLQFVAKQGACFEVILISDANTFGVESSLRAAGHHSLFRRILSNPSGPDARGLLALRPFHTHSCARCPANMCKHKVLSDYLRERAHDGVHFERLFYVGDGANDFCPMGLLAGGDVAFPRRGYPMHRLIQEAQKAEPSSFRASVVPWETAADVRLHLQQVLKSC
A3G conf = APOBEC3G deaminase inhibitor retest, confirmation, biochemical, fluorescence, single-stranded DNA substrate, single concentration. shares compounds with A3G deaminase. recombinant A3G ssDNA deaminase, UDG/FAM-TAMRA fluorescence. inhibition, % at 20 µM. 72% of 890 active. AID 493152, 2011;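 active = inhibition reaching a set limit in any replicate at 20 µM, the limit being 80% of the first screen's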
UDG ctr A3G = E. coli UDG inhibitors, confirmation, counter-screen for APOBEC3G inhibitor project, biochemical, single concentration, fluorescence, FAM/TAMRA oligo; shares compounds with A3G deaminase; UDG counterscreen; inhibition, % at 20 µM; 710 tested, under 10 active; AID 504715, 2011;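 active = compounds giving 40% or more inhibition at 20 µM in any one of the three replicates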;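 note: plate controls were DMSO wells with UDG and oligo for no effect and DMSO wells lacking both for full effect; inhibitors lower the FAM signal released by uracil excision and alkaline cleavage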
Numbers without * were called inactive; · = not tested or not shown. Most compounds without a hit are left out; they make up all but 5.4% or so of the library.

SMILES | aDG glyco act | A3G deaminase | rCAG binder | A3A deaminase | ALR H2O2 inh | PHOSPHO1 block | A3G conf | UDG ctr A3G
Cc1cc(C)c2c(=O)n(CC(=O)Nc3ccc(Cl)cc3)sc2n1 | 0 | 82* | 1 | -7 | -16 | -107 | 93* | 0
CN(C)CC(=O)N[C@H]1C[C@@H]2O[C@H](CO)CC[C@@H]2O[C@@H]1CCc1ccc(-c2ccc(F)cc2)cc1 | · | · | 4 | · | · | · | · | ·
CC(C)[C@H](N)C(=O)N1CCC[C@@H]1C(=O)N1CCC2CCN(S(=O)(=O)c3ccccc3)CC21 (some centres not stated) | · | · | 2 | · | · | · | · | ·
Cc1ccc(C(=O)CSc2nnnn2C(C)C)c(C)c1 | 0 | 54* | -4 | -3 | 31 | 35 | 4 | -2
CCOC(=O)c1ccc(S(=O)(=O)Nc2cc(S(=O)(=O)N3CCOCC3)ccc2O)cc1 | 0 | 52* | 13 | 1 | 16 | · | 27* | -4
Cc1nnc(SCC(=O)Nc2ccc(C(N)=O)cc2)n1-c1ccccc1 | 0 | -10 | 0 | -2 | -11 | 42 | · | ·
C/C(=N\NC(=O)C(=O)N/N=C(\C)c1cccc(O)c1)c1cccc(O)c1 | 0 | 58* | 3 | 2 | 14 | 30 | 1 | ·
Cc1ccc(NC(=O)C2(C)CCN2C(=O)Cc2cc(F)ccc2F)cc1 (configuration not stated) | 0 | · | 0 | · | · | · | · | ·
O=C(CSc1nc2ccccc2n1Cc1ccccc1)NN=Cc1c[nH]c2ccccc12 | · | · | 13 | · | · | · | · | ·
CC1CCC2(CC1)NC(=S)N(c1ccccc1)N2 (configuration not stated) | 0 | 61* | -2 | 0 | 93* | 100* | 23* | 3
CCOc1c(OC(C)=O)ccc(/C=C/c2ccc3cccc(OC(C)=O)c3n2)c1[N+](=O)[O-] | 0 | 6 | · | 2 | -2 | 43 | · | ·
COc1cccc(/C=N/n2c(-c3cc(C)[nH]n3)n[nH]c2=S)c1O | 0 | 53* | 0 | -4 | 98* | -19 | 85* | 6
O=C(Cc1ccc(Cl)cc1Cl)Nc1cccc(S(=O)(=O)Nc2ccccc2F)c1 | 0 | 56* | 29 | 8 | -7 | 74* | 74* | 0
Cc1ccc(/C=N/NC(=O)c2ccc(Br)o2)s1 | 0 | 59* | 2 | -1 | 1 | -2 | -3 | 2
Cc1ccc(NC(=O)Cn2sc3nc(C)cc(C)c3c2=O)c(Cl)c1 | 0 | 72* | 2 | -8 | -4 | -130 | 92* | -1
CCCCCCCCN1C(=O)[C@@H](CC(=O)N2CCOCC2)C[C@@]2(C(=O)OC)C1=C[C@H](C(C)(C)C)O[C@@H]2C | · | · | 3 | · | · | · | · | ·
Cc1cc(-c2n[nH]c(=S)n2/N=C/c2ccccc2[N+](=O)[O-])n[nH]1 | 0 | 61* | 2 | -5 | 95* | -17 | 82* | -2
Cc1ccc(CNC(=O)C2(C)CCN2C(=O)Cc2ccc(C(C)(C)C)cc2)cc1 (configuration not stated) | 0 | · | 1 | · | · | · | · | ·
CCOC(=O)c1c(NC(=O)c2ccccc2Br)sc2c1CCc1ccccc1-2 | 0 | 46* | 10 | 3 | -7 | 71* | 33* | -4
Cc1ccc(-c2nc(CSCC(=O)Nc3cc(C)on3)c(C)o2)cc1 | 0 | -8 | 1 | 0 | · | 17 | · | ·
CCOC(=O)CN(C(=O)CSc1nnc(CNc2ccc(C)cc2C)n1CC)c1ccccc1 | 0 | 0 | -8 | -3 | · | 57 | · | ·
COc1cc(C2c3[nH]c4ccccc4c3CC3COC(=O)N32)cc(OC)c1O (configuration not stated) | 0 | · | 4 | · | · | · | · | ·
O=C(Nc1cccc(N2C(=O)C=CC2=O)c1)c1cccs1 | 0 | 55* | 18 | 24 | · | · | 58* | ·
N#Cc1cc(-c2ccccc2)[nH]c1-c1nccc2ccccc12 | 0 | 41* | 9 | 2 | 28 | -5 | 1 | ·
COc1cccc(N2CCN(C(=O)CCn3nnc4ccccc43)CC2)c1 | · | · | 0 | · | · | · | · | ·
SMILES | aDG glyco act | A3G deaminase | rCAG binder | A3A deaminase | ALR H2O2 inh | PHOSPHO1 block | A3G conf | UDG ctr A3G
Cn1cccc1/C=N/n1c(-c2ccccc2)n[nH]c1=S | 0 | 43* | 0 | -3 | 47 | 45 | 81* | -3
Cc1ccccc1N1CCN(C(=O)CN2C(=O)CC(C)(C)S(=O)(=O)c3ccccc32)CC1 | · | · | 2 | · | · | · | · | ·
CCN(CC)C(=O)CSc1nc2c(sc(=S)n2-c2ccccc2)c(=O)n1-c1ccc(OC)cc1OC | 0 | 53* | 4 | 1 | · | -81 | 56* | -4
O=C(CSc1nc(=O)n(CCCN2CCOCC2)c2c1CCCC2)Nc1ccccc1Cl | 0 | -6 | -16 | -1 | -4 | · | · | ·
O=C(CCc1c[nH]c2ccccc12)NCC1COc2ccccc2O1 (configuration not stated) | 0 | 0 | -2 | 1 | 12 | -8 | · | ·
CCC(C)c1ccc(-n2c(=O)c3ccccc3n3c(=S)[nH]nc23)cc1 (configuration not stated) | 0 | 23 | 1 | -8 | 0 | -156 | · | ·
C=CCn1c(-c2ccc([N+](=O)[O-])cc2)n[nH]c1=S | 1 | 45* | 0 | -6 | 17 | 26 | 78* | 0
COc1ccc(S(=O)(=O)N2CCC(N3CCN(c4ccccc4)CC3)CC2)cc1 | · | -7 | · | -2 | · | 46 | · | ·
CC1(C)Cc2ccccc2-c2n[nH]c(=S)n21 | 0 | 56* | -2 | -8 | 51 | 96* | 90* | -4
Cc1cccc(-n2c(-c3ccco3)n[nH]c2=S)c1 | 0 | 54* | 0 | -2 | 86* | 4 | 60* | -4
C=CCN1C(=O)/C(=C\C(C)=C\c2ccccc2)SC1=S | 0 | -7 | 1 | -5 | · | 18 | · | ·
CCCCNC(=O)C[C@@H]1C(=O)N(Cc2ccc(OC)cc2)/C2=C/CCCCC[C@@]21C(=O)OCC | · | · | 1 | · | · | · | · | ·
Cc1nc(NC(=O)c2ccccc2)sc1-c1csc(NCc2ccccc2)n1 | 1 | 0 | 13 | -2 | -20 | 17 | · | ·
O=c1c2ccccc2sn1-c1ccc(S(=O)(=O)N2CCCC2)cc1 | 0 | 78* | 9 | 4 | 7 | -18 | 83* | ·
Cc1cc(C(=O)O)c(C)o1 | · | · | 0 | · | · | · | · | ·
CCOc1ccc(Cc2nnc(SCC(=O)Nc3ccc(OC)cc3)n(N)c2=O)cc1 | 0 | -5 | 8 | 1 | · | · | · | ·
S=c1nc(C2CCCCC2)[nH][nH]1 | 0 | 43* | · | 1 | -3 | -11 | 87* | -5

Screening results as filed in PubChem.
